Most compounds without a hit are left out; they make up all but 18% or so of the library.
TDP1 block = qHTS Assay for Inhibitors of Tyrosyl-DNA Phosphodiesterase (TDP1); Tyrosyl-DNA phosphodiesterase 1 (Homo sapiens), Q9NUW8; recombinant TDP1, AlphaScreen DNA substrate cleavage; Potency, µM (doses to about 130 µM), for the others: at the highest dose activity change, negative = inhibition, usual class: inhibitors; 0.28% of 350,000 active; AID 485290, 2010; further: potency means the concentration at half of the fitted maximal effect; nearly all actives have a fitted effect of over 40% in size
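Recombinant E. coli-expressed Tdp1 (1 nM) preincubated with compound 15 min at RT, then 5'-biotin/3'-phosphotyrosine-FITC DNA substrate (15 nM) added for 5 min. AlphaScreen beads (10 ug/ml) added, 10 min RT; tyrosine-FITC cleavage read as signal loss.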
DT40 TDP1 CPT = qHTS for Inhibitors of human tyrosyl-DNA phosphodiesterase 1 (TDP1): qHTS in cells in presence of CPT; chicken DT40 Tdp1-/-;hTDP1 cells + 20 nM CPT, ATP luminescence, 48 h; Potency, µM (titrated, usually from 46.2 µM), for the others: top-dose activity change, negative = growth inhibition, actives largely listed as inhibitors; AID 686979, 2013; 12% of 420,000 active; further: potency means the concentration at half of the fitted maximal effect; nearly all actives have a fitted effect of over 55% in size
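Chicken DT40 Tdp1-/- cells stably complemented with human TDP1 were seeded at 400 cells/well in medium containing 20 nM camptothecin, exposed to pin-transferred compounds, and grown at 37 °C for at least 48 hr. Viability was read as ATP luminescence.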
Six1-Eya2 inh = qHTS Assay for Inhibitors of the Six1/Eya2 Interaction; Homeobox protein SIX1 (Homo sapiens) + Protein phosphatase EYA2 (Homo sapiens), …; AlphaScreen GST-Six1/His-Eya2 binding, biochemical; active compounds read low; activity change, % (test concentration not listed); 0.56% of 360,000 active; AID 651725, 2012; in the data active means activity change below about -65%; inconclusive means mostly about -30% to -63%
Target sequence (O00167 whole entry, looked up): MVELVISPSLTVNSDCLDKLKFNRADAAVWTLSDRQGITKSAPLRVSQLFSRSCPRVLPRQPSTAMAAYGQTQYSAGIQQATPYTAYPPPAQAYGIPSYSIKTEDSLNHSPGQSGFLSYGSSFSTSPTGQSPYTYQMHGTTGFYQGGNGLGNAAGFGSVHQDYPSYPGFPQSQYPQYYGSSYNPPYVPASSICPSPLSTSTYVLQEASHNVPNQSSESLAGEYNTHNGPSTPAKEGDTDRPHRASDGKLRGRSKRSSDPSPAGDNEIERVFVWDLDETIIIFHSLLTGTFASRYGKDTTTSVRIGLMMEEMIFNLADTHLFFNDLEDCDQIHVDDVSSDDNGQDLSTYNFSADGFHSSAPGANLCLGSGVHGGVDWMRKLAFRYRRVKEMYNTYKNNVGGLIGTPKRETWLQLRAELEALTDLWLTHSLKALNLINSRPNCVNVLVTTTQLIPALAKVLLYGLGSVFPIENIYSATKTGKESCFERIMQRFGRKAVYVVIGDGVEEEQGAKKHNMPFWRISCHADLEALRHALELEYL
Target sequence (Q15475 whole entry, looked up): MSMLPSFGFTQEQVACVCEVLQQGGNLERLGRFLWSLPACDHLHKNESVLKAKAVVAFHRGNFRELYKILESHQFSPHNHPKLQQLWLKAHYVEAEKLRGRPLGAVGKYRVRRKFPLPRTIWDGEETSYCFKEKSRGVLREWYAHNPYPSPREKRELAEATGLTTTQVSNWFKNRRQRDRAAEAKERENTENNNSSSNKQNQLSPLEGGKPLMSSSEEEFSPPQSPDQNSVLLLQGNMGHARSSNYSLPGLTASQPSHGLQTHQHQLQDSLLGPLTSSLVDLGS
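Six1/Eya2 binding was read as AlphaScreen signal after compounds were pinned into GST-Six1 plus His-tagged Eya2 (5X stock 250/500 nM) in pH 8.0 Tris/NaCl/TCEP buffer, beads added, then incubated 1 h, 37 C, dark.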
CtBP-E1A inh = qHTS Assay for Inhibitors of the CtBP/E1A Interaction. CtBP / adenovirus E1A interaction (AlphaScreen). AlphaScreen GST-E1A/His-CtBP binding, 1536-well; active compounds read low. activity change, % (test concentration not listed). 0.49% of 340,000 active. AID 651724, 2012; in the data active means activity change below about -65%; inconclusive means mostly about -30% to -63%
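Steps: dispense buffer (Tris pH 8.0, NaCl 300 mM, TCEP 1 mM, BSA, Tween 20); add 5X protein mix (GST-E1A, His-CtBP, 125 nM each); pin 23 nL compound; 2 h at 37 °C, dark; add 5X beads (50 ug/mL); 1 h; read.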
IL-1B inflam inh = qHTS for Inhibitors of Inflammasome Signaling: IL-1-beta AlphaLISA Primary Screen. THP-1 LPS/ATP IL-1B secretion, AlphaLISA, 16 h; active compounds read low. activity change, % at 57.5 µM. 4.7% of 360,000 active; in the data active means activity change below about -50%; inconclusive means mostly about -30% to -49%
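Secreted IL-1B measured by AlphaLISA bead assay after 16 h compound exposure of THP-1 cells; compounds (final up to 57.5 uM) added 1 h before LPS (250 ng/mL) and ATP (1.25 mM) stimulation; lower signal means less secretion.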
DT40 TDP1 no CPT = qHTS for Inhibitors of human tyrosyl-DNA phosphodiesterase 1 (TDP1): qHTS in cells in absence of CPT; DT40 Tdp1-/- hTDP1 cells, no CPT, ATP luminescence, 48 h; Potency, µM (titrated, usually from 46.2 µM), for inactives: top-dose activity change, negative = growth inhibition, usual class: inhibitors; 15% of 420,000 active; further: potency means the concentration at half of the fitted maximal effect; nearly all actives have a fitted effect of over 55% in size
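Luminescent ATP content (CellTiter-Glo) served as the growth readout. Knockout chicken DT40 cells expressing human TDP1 were exposed to compounds without camptothecin for a minimum 48 hr at 37 °C.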
The depositor's hits bear a star; [ ] = dose if it differs, or a comment. Unless noted, the call rests on the fitted dose curve; in most records, active means well fitted curve in the direction sought with a large enough effect; inconclusive means small, poorly fitted or top-dose-only effect, or another doubt; inactive means no such curve, though single readings can be large; an effect the other way counts as inactive or inconclusive. On the % scale 0 is the no-effect control and ±100 the full control effect.

Screening CCN(CC)C1=CC(=[N+]2CCCC2)CC(C)(C)C1 returned TDP1 block 3%, DT40 TDP1 CPT 0.52µM*, Six1-Eya2 inh 13, CtBP-E1A inh -6, IL-1B inflam inh -10 and DT40 TDP1 no CPT 0.52µM*.
N=C(N)SCc1cccc2c(=O)cc(-c3ccccc3)oc12 was read as DT40 TDP1 CPT 4.5µM* and DT40 TDP1 no CPT 7.1µM*.
Screening COc1cc(/C=C/c2ccc3cccc(O)c3n2)cc(Br)c1OC returned DT40 TDP1 CPT 12µM*, Six1-Eya2 inh -10, CtBP-E1A inh -7, IL-1B inflam inh inconclusive and DT40 TDP1 no CPT 18µM*.
For COc1ccc(-c2[nH]ncc2CNC(C)c2ccccc2Cl)cc1F (configuration not stated) the results were TDP1 block -4%, DT40 TDP1 CPT 16µM*, Six1-Eya2 inh -3, CtBP-E1A inh 2, IL-1B inflam inh -26 and DT40 TDP1 no CPT 23µM*.
O=C(CC(Sc1ccccc1)c1cccs1)c1ccco1 (configuration not stated) was read as TDP1 block -3%, DT40 TDP1 CPT 18µM*, Six1-Eya2 inh 7, CtBP-E1A inh 18, IL-1B inflam inh -70* and DT40 TDP1 no CPT 26µM*.
Screening CCOc1cc(C(=O)Nc2cc(C)ccc2C)ccc1OCC(=O)N1CCCCC1 returned TDP1 block 0%, DT40 TDP1 CPT inconclusive, Six1-Eya2 inh 3, CtBP-E1A inh -17, IL-1B inflam inh -4 and DT40 TDP1 no CPT inconclusive.
Screening COc1ccc(CNCCC(c2ccc(OC)cc2)c2ccccc2OC)cc1 (configuration not stated) returned DT40 TDP1 CPT 18µM*, Six1-Eya2 inh -2, CtBP-E1A inh -1, IL-1B inflam inh -83* and DT40 TDP1 no CPT 6.5µM*.
`Cc1ccc(C(=O)NC2(C(F)(F)F)N=C(c3ccccc3)N(Cc3ccccc3)C2=O)cc1` (configuration not stated) gave TDP1 block 7%, DT40 TDP1 CPT inconclusive and DT40 TDP1 no CPT 26µM*.
For O=C(NC1CCCCCC1)c1c2c(nc3ccccc13)CCN(Cc1ccccc1)C2 the results were TDP1 block 0%, DT40 TDP1 CPT 18µM*, Six1-Eya2 inh -13, CtBP-E1A inh 0, IL-1B inflam inh -3 and DT40 TDP1 no CPT 29µM*.
`COC(=O)c1ccc(-c2ccc(/C=N/NC(=O)Cc3nnc(N)s3)o2)cc1` gave DT40 TDP1 CPT 1%, Six1-Eya2 inh -17, CtBP-E1A inh -16, IL-1B inflam inh -86* and DT40 TDP1 no CPT inconclusive.
For CC(C)(C)NC(=O)C(c1ccccc1)n1c(-c2ccc(-c3ccccc3)cc2)nc2ccccc21 (configuration not stated) the results were DT40 TDP1 CPT inconclusive, Six1-Eya2 inh -6, CtBP-E1A inh 7, IL-1B inflam inh 10 and DT40 TDP1 no CPT inconclusive.
`O=C(N/N=C/c1ccccc1O)c1cc[n+]([O-])cc1` gave TDP1 block 8%, DT40 TDP1 CPT 15µM*, Six1-Eya2 inh -78*, CtBP-E1A inh -94*, IL-1B inflam inh 42 and DT40 TDP1 no CPT 29µM*.
For CCc1ccc(NC(=O)C(=O)NNC(=O)c2ccc(OC)cc2)cc1 the results were TDP1 block 2%, DT40 TDP1 CPT inconclusive, Six1-Eya2 inh 8, CtBP-E1A inh 4, IL-1B inflam inh 0 and DT40 TDP1 no CPT inconclusive.
Screening CC(c1nc2ccccc2[nH]1)n1c(=O)c(-c2cccnc2)nc2ccccc21 (configuration not stated) returned DT40 TDP1 CPT 23µM*, Six1-Eya2 inh -7, CtBP-E1A inh 5, IL-1B inflam inh -88* and DT40 TDP1 no CPT inconclusive.
Screening CCOC(=O)c1[nH]c2c(c1-c1ccc(OC)cc1)C(=O)CC(c1ccc(OC)c(OC)c1)C2 (configuration not stated) returned TDP1 block 5%, DT40 TDP1 CPT inconclusive, Six1-Eya2 inh -3, CtBP-E1A inh 8 and DT40 TDP1 no CPT inconclusive.
